Source: PubChem BioAssay AID1851 (National Center for Advancing Translational Sciences (NCATS), 2009)
In all, about 16,000 compounds went through this assay and about 5,700 (36%) were called active. Roughly 24% stayed inconclusive and do not appear here. The call rests on the fitted dose curve; in most records, active means well fitted curve in the direction sought with a large enough effect; inconclusive means small, poorly fitted or top-dose-only effect, or effect the other way; inactive means no such curve, though single readings can be large or run the other way. The list shows a part of the results.

Target: Cytochrome P450 1A2 (Homo sapiens) (UniProt P05177)
Sequence (P05177 whole entry, looked up): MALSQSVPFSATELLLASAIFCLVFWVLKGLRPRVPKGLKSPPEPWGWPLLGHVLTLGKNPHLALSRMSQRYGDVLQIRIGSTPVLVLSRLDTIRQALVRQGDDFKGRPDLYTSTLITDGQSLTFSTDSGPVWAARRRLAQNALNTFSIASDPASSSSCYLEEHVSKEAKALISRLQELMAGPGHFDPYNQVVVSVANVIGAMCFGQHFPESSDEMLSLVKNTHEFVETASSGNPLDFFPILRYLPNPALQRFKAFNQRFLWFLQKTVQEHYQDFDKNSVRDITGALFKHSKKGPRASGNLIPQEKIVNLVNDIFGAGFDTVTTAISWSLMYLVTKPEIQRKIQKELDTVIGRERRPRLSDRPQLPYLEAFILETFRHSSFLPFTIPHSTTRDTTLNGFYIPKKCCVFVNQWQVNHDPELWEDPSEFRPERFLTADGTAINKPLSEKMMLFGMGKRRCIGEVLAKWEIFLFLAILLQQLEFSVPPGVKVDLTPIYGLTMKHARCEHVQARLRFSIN
Assay: Cytochrome panel assay with activity outcomes
Conditions: recombinant CYP, pro-luciferin dealkylation, luminescence, p450-cyp1a2; series mostly up to 57.1 µM
On the % scale 0 is the no-effect control and ±100 the full control effect.

activity, negative = inhibition, inactive:
C/C(=N\O)c1cccc[n+]1Cc1ccccc1 -0.979% [at 11.4 µM]
O=C(Oc1ccc2c(c1)CN(Cc1ccccc1)CO2)c1ccccc1 -14.3% [at 2.29 µM]
C/C(CCN1CCc2nc(-c3ccccc3)c(-c3ccccc3)cc2C1)=N\O[C@@H](C)c1cc(-c2c(C)cc(C)cc2C)no1 9.44% [at 11.4 µM]
O=C(O)[C@H](CCc1ccccn1)c1ccccc1 -12.5% [at 11.4 µM]
CN1CCN(CC(=O)N2c3ccccc3Sc3cc4ccccc4cc32)CC1 -21.6% [at 2.29 µM]
Nc1ccc(N=Nc2c(S(=O)(=O)O)cc3ccccc3c2S(=O)(=O)O)cc1 -20.9% [at 2.29 µM]
CC1=C/C(=N/O)C([C@H]2C=C(C)CC(C)(C)[C@@H]2O)C(C)(C)C1 (stereo partly specified) -5.85% [at 11.4 µM]
COc1ccc(-c2cc([C@H](O)[C@@H]3CCCCN3)c3ccccc3n2)cc1 -11% [at 2.29 µM]
C[N+](C)(N)CCC[N+](C)(C)N -12% [at 11.4 µM]
NC(=O)c1csc(-c2ccc(CO)o2)n1 -13.1% [at 11.4 µM]
O=S(=O)(c1ccccc1)N1CN2CN(C1)CN(S(=O)(=O)c1ccccc1)C2 -14.9% [at 11.4 µM]
CO[C@@H]1/C=C\O[C@]2(C)Oc3c(C)c(O)c4c(O)c(cc(O)c4c3C2=O)NC(=O)/C(C)=C\C=C/[C@H](C)[C@@H](O)[C@H](C)[C@H](O)[C@H](C)[C@H](OC(C)=O)[C@@H]1C -9.97% [at 11.4 µM]
Cc1ccc(S(=O)(=O)N[C@H](CO)C(=O)O)cc1 -12% [at 11.4 µM]

AC50, inactive:
Cc1ccc(NC(=O)/C(=C\c2cccc([N+](=O)[O-])c2)NC(=O)c2cccs2)cc1
NC(=O)C1(N2CCCCC2)CCN(C(=S)Nc2ccc(Cl)cc2)CC1
CC(O)(P(=O)(O)O)P(=O)(O)O
Cc1ccc(OCC(=O)N2CCN(c3ccc([N+](=O)[O-])c(N4CCOCC4)c3)CC2)cc1
COc1ccc(OC)c(CNC(=O)CCNC(=O)Cn2ccc3ccccc3c2=O)c1
Nc1nc2c(ncn2COCCO)c(=O)[nH]1
CCOC(=O)Nc1ccc2c(c1)N(C(=O)CCN1CCN(C)CC1)c1ccccc1S2
Cc1ccc(S(=O)(=O)N(C)c2cc(S(=O)(=O)N3CCC(C)CC3)c(C)cc2C)cc1
Cc1ccc(C(C(=O)NCc2ccco2)N(C(=O)CNC(=O)c2cccs2)c2ccc(C)cc2C)cc1 (stereo unspecified)
CSCC[C@H](NC(=O)CC(C)(C)C)c1nc2ccccc2[nH]1
COC(=O)c1ccc(NC(=S)N2CCN(Cc3cccc(C)c3)CC2)cc1
CCc1sc(N(C(=O)Cc2ccccc2)c2cccc(F)c2)nc1-c1ccc(C)cc1
CCC/C=C(\CCC)C(NC(=O)c1ccc(C(=O)OC)cc1)c1ccc(C(=O)OC)cc1 (stereo unspecified)
CCCCNC(=O)C1CC(=O)N(c2ccc(OC)cc2)C1c1ccc(OC)cc1 (stereo unspecified)

AC50, active:
COc1cccc(C2=NOC(C(=O)Nc3cccnc3)C2)c1 (stereo unspecified) 10 µM
CCOc1cc(/C=N/n2cnnc2)c(Br)cc1O 10 µM
Cn1c(SC2=CS(=O)(=O)c3ccccc32)nc2ccccc21 6.31 µM
O=C(Nc1cc(C(F)(F)F)ccc1N1CCCCC1)c1ccc(Br)o1 0.282 µM
CC(c1ccc(Cl)cc1)n1c(-c2ccc3ccccc3n2)n[nH]c1=S (stereo unspecified) 11.2 µM
Cc1ccc(OCC(=O)NC2=NCCS2)cc1 8.91 µM
CN(C)S(=O)(=O)c1ccc(Nc2ccc(O)c3c2C(=O)c2c([N+](=O)[O-])ccc(O)c2C3=O)cc1 0.126 µM
FC(F)(F)c1ccccc1-c1nc(NC2CC2)c2ccccc2n1 0.398 µM
O=[N+]([O-])c1cc(F)c(N2CCOCC2)cc1N1CCCCC1 1.26 µM
Cc1cnc(CNc2ncnc3ccc(-c4cccc(C#N)c4)cc23)cn1 0.398 µM
COc1ccc(CNC(=O)c2csc(Cc3ccc(OC)cc3)n2)cc1 14.1 µM
COc1ccc(OC)c(/C=N/NC(=O)c2csc3ccccc23)c1 3.16 µM
COc1cccc(-c2nc(N(C)C)c3ccccc3n2)c1 0.251 µM
CCCc1cc(C(=O)Cc2nc3ccccc3s2)c(O)cc1O 2.24 µM
Cc1c(CCO)c(=O)n(-c2ccccc2)n1S(=O)(=O)c1c(Cl)cc(Cl)cc1Cl 12.6 µM
O=C(COc1ccccc1Cl)Nc1cc(Cl)ccc1Oc1ccccc1 2.51 µM
COc1ccc(C(C)(C)C)cc1NC(=O)c1cncc(Br)c1 1 µM
Cc1ccc(C(=O)/C=C/c2c[nH]c3ccccc23)cc1 5.62 µM
O=C1C(Cl)=C(Sc2nnc3c4ccccc4c4ccccc4c3n2)C(=O)c2ccccc21 0.398 µM
Cc1csc(NC(=O)CNS(=O)(=O)c2cccs2)n1 12.6 µM
COCCn1c(=O)c(-c2cn(C)c3ccccc23)nc2cncnc21 0.398 µM
CCOC(=O)CSc1cc(CS(=O)c2ccc(Cl)cc2)nc(-c2ccccc2)n1 (stereo unspecified) 10 µM
O=[N+]([O-])c1ccc(C=Nc2ccc(Cl)cc2Cl)s1 2 µM
Nc1c2c(nc3ccccc13)CCC[C@H]2O 10 µM
FC(F)(F)c1cc(Sc2ccccc2)nc(-c2ccccn2)n1 0.891 µM
O=C1c2cccc3c(Cl)ccc(c23)C(=O)N1O 3.16 µM
COCCn1c(=O)c(C)nc2cnc(N3CCN(C)CC3)nc21 15.8 µM
Cc1ccc(=O)n(-c2ccccc2)c1 31.6 µM
O=C(O)c1nn(-c2ccc(Cl)cc2)c2c1C(=O)c1ccccc1C2=O 0.251 µM
